# G9a inh: inhibitors of human histone lysine methyltransferase G9a; Q96KQ7; G9a H3K9 monomethylation, AlphaScreen, 2 h; Potency, µM (top dose mostly 102 µM), most hits filed as inhibitors; 350,000 tested, 8.8% active; AID 504332; also: nearly all actives have a fitted effect of over 75% in size
# Target sequence (Q96KQ7 913-1193 limits assumed): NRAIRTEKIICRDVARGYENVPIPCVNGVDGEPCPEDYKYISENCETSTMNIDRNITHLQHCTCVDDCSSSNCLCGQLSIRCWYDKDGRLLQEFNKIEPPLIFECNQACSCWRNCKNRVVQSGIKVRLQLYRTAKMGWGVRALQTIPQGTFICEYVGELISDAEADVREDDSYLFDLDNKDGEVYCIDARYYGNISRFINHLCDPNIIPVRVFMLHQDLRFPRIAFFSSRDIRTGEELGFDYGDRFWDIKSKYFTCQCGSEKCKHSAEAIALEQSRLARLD
#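 Step 1: enzyme (final 20 nM) with compound, 15 min RT. Step 2: substrate peptide 500 nM and SAM 20 uM, 2 h RT. Step 3: anti-H3K9me1 antibody and AlphaScreen beads, 10 min, then plate read.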
# CCT chaperon mod: changes cytosolic chaperonin activity | purified chaperonin ATPase assay, HTRF ADP detection, 30 min | activity change, % (test concentration not listed), hits read low | 360,000 tested, 0.3% active | AID 651819; in the data active = activity change below about -30%
#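 TRiC at 40 or 20 nM final (batch-dependent) in 30 mM Tris pH 7.4, 100 mM KCl, 5 mM MgCl2, 1 mM DTT, with compound at single 76 uM and 10 uM ATP, 30 min at 37 deg C. ADP detected by HTRF Transcreener, 665/615 ratio.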
# VDR inhibitor: vitamin D3 receptor (human) inhibition; Potency, µM, actives largely listed as inhibitors; VDR-SRC2-3 peptide fluorescence polarization, 2 h; AID 504847; 400,000 tested, 0.93% active; P11473
# Target sequence (P11473 whole entry, looked up): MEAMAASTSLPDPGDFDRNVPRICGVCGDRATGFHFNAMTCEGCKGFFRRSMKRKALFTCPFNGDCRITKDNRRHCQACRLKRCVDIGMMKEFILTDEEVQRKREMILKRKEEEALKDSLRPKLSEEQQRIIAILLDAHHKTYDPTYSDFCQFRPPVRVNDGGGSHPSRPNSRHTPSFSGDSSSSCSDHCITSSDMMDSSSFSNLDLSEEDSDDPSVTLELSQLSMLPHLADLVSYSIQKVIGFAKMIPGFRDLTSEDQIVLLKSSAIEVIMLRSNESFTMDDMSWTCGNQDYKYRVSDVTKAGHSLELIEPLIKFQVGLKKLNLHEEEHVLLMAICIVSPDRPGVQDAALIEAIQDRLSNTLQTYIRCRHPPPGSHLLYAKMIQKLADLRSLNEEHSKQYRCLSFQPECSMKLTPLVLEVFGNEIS
#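 FP read-out; VDR + SRC2-3 coactivator peptide; 23 nl compound by pintool; 2 h RT incubation; reagents held at 4 deg C, protected from light.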
# Mm-Cpn inhibitor: inhibitors of Methanococcus maripaludis chaperonin TRiC (MmCpn); Potency, µM (top dose mostly 76.9 µM), usual class: inhibitors; purified Mm-Cpn ATPase, ADP Transcreener TR-FRET; 330,000 tested, 0.031% active; also: nearly all actives have a fitted effect of over 80% in size
#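 Compound-treated chaperonin, 25 nM final, turns over 10 uM ATP at 37°C for 30 min following a 10 min preincubation; ADP generated competes with ADP-d2 for Eu-cryptate antibody, lowering FRET.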
# PLK1 PBD block: PLK1 (human) polo-box domain binding inhibition; AID 720504; Potency, µM, actives largely listed as inhibitors; P53350; 360,000 tested, 2.8% active; Plk1 PBD binding of FITC phosphopeptide, fluorescence polarization; also: series mostly up to about 57 µM; nearly all actives have a fitted effect of over 65% in size
# Sfp inh: inhibitors of Bacillus subtilis Sfp phosphopantetheinyl transferase | Q9F4F7 | Biochemical Sfp PPTase activity, qHTS | Potency, µM, usual class: inhibitors | 310,000 tested, 3.5% active;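 also: the enzyme is Sfp with the accession as filed and its product quenches rhodamine fluorescence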
#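 Step 1, compound plus 15 nM Sfp-PPTase, 15 min, room temperature. Step 2, add rhodamine-CoA (5 uM) and BHQ-2-YbbR (12.5 uM). Step 3, read 525/598 nm fluorescence at 0 and 30 min.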
# A number is an active result; – = inactive; ? = inconclusive; · = no result shown; [ ] = another dose, or the depositor's remark. Shown are actives, neighbours in structure and some others; about 10% of the full set was active somewhere. Unless noted, calls follow the shape of the dose curve; as a rule, active = well fitted curve in the direction sought with a large enough effect; inconclusive = small, poorly fitted or top-dose-only effect, or another doubt; inactive = no such curve, though single readings can be large; an effect the other way counts as inactive or inconclusive.
SMILES,G9a inh,CCT chaperon mod,VDR inhibitor,Mm-Cpn inhibitor,PLK1 PBD block,Sfp inh
COc1ccc(N2CCN(C(=O)c3cc(-c4cccs4)nc4ccccc34)CC2)cc1,22µM,–,–,–,–,–
Cc1nc2ccccc2n1CCc1nc2c3ccccc3nc(=S)n2[nH]1,14µM,–,–,–,–,50µM
O=C1CC(c2ccccc2)Cc2[nH]c(=O)c(-c3nc(-c4ccc(Cl)c(Cl)c4)cs3)cc21 (stereo unspecified),–,·,–,·,·,·
O=C(Nc1ccc(OC(F)(F)F)cc1)C1CCN(S(=O)(=O)c2ccc3[nH]c(=O)ccc3c2)CC1,–,·,–,·,·,·
CCOc1ccc(-c2nc(CCl)cs2)cc1OC,45µM,–,–,–,–,–
Cc1ccc(S(=O)(=O)N/N=C\c2ccc(C)o2)cc1,?,–,–,–,–,–
O=C(c1ccco1)N1CCN(S(=O)(=O)c2ccc(Br)cc2)CC1,–,–,–,–,–,–
Cc1ccc(C)c(S(=O)(=O)N2CCN(CC(=O)N3CCc4ccccc4C3)CC2)c1,6.3µM,–,–,–,–,56µM
COc1cccc(/C=C2/C(=O)NN(c3ccccc3)C2=O)c1,39.8µM,–,?,–,5.32µM,?
COCCOC(=O)/C(=C\c1cc(C(C)(C)C)c(O)c(C(C)(C)C)c1)C(C)=O,–,–,35.5µM,–,–,–
Cc1cc(Cl)ccc1NS(=O)(=O)c1ccc2c(c1)CC(C)N2C(=O)C1CCC1 (stereo unspecified),–,·,–,·,·,·
COc1ccc(CNC(=O)[C@H](C)NC(=O)C2CC(=O)N(c3ccc(OC)cc3)C2)cc1 (stereo partly specified),–,–,?,–,26.7µM,–
Cc1ccc(C)c(NC(=O)c2nnn(Cc3ccc(F)cc3Cl)c2N)c1,–,·,–,·,·,·
CCOC(=O)c1c(C)[nH]c(N=Nc2ccc(C)cc2C)c1C,45µM,–,–,–,–,?
COc1ccc(/C=C(/C(=O)c2ccc(Cl)cc2Cl)n2cncn2)cc1,–,–,56.2µM,–,–,–
NC(=O)c1sc2nc3c(c(-c4ccco4)c2c1N)CCCC3,–,–,–,–,–,–
Cc1ccc(CNC(=O)C2CCN(c3nc4ccccc4n(C)c3=O)CC2)cc1,?,·,–,·,·,·
COc1cccc(C(=O)NC2C(=O)N3C(C(=O)O)=C(COC(C)=O)CSC23)c1 (stereo unspecified),–[12.7 µM],–,?,–,21.2µM,·
CCc1cccc(NC(=O)CCN2C(=O)c3ccccc3Sc3ncccc32)c1,–,·,–,·,·,·
Nc1ccc(-c2ccc(N)c([N+](=O)[O-])c2)cc1[N+](=O)[O-],70.8µM,–,–,–,–,–
Cn1ccc2cc(S(=O)(=O)N3CCCN(C(=O)Nc4ccc(Br)cc4)CC3)ccc21,–,·,–,·,·,·
O=c1cc(-c2ccccc2Cl)oc2cc(O)cc(O)c12,45µM,–,–,–,–,–
COC(=O)c1scc(-c2ccc(C)cc2)c1S(=O)(=O)N1CCN(c2ccc(C(C)=O)cc2)CC1,–,·,–,·,·,·
COc1cccc(OCC(=O)NCCS(=O)(=O)N2CCN(c3ccccc3F)CC2)c1,–,·,–,·,·,·
CCOc1ccc(CN2C(=O)c3ccccc3Sc3ccc(C(=O)OC)cc32)cc1,–,·,–,·,·,·
SMILES,G9a inh,CCT chaperon mod,VDR inhibitor,Mm-Cpn inhibitor,PLK1 PBD block,Sfp inh
COc1ccc(OC)c(NC(=O)c2ccc3c(SCC(=O)O)c4c(nc3c2)CCCC4)c1,–,·,–,·,·,·
CCOc1ccc(NC(=O)CNS(=O)(=O)c2ccc(Br)s2)cc1,–,·,–,·,·,·
COCCN1CCc2nc(SCC(=O)Nc3ccc(Br)cc3)[nH]c(=O)c2C1,–,·,–,·,·,·
Cc1ccc(CNC(=O)CCc2cn(Cc3ccc(C)cc3)c3ccccc23)cc1,–,·,–,·,·,·
O=C(O)CCN1C(=O)/C(=C/c2ccc(-c3nc4ccccc4s3)o2)SC1=S,?,–,?,–,9.5µM,–
CCOc1ccc2nc(SCC(=O)c3ccccc3)sc2c1,–,–,–,–,–,?
CC(=O)Nc1ccc(S(=O)(=O)NCC(=O)OCC(=O)N2CCN(c3ccccc3)CC2)cc1,50µM,–,–,–,–,–
COc1cccc(-c2cc(NCc3ccccc3OC)ncn2)c1,–[0.501 µM],·,–,·,·,–
Cc1ccc(S(=O)(=O)CCc2nc3ccccc3s2)cc1,?,–,–,–,24µM,?
CCOC(=O)c1c(C)c[nH]c1C,–,–,–,–,–,–
CCC(=O)Nc1cc(=O)[nH]c2ncnn12,–,–,–,–,–,–
CCCCCCCCCc1nc2sc3c(c2c(=O)n1NC(=O)c1ccccc1[N+](=O)[O-])CC(C)(C)OC3,71µM,–,–,–,–,–
COc1ccc(C(C)=O)c(OC(=O)c2ccc(OC)c(OC)c2)c1,–[12.7 µM],–,–,–,–,–
CCc1sc(Nc2cccc(Cl)c2C)nc1-c1cc2cccc(OC)c2oc1=O,–,·,–,·,·,·
CCc1nn(CC(=O)N2CCN(c3cccc(C)c3C)CC2)c(=O)c2cc3occc3n12,–,·,–,·,·,·
CCN1CCC(Nc2ccnc3cc(Cl)ccc23)CC1,32µM,–,–,–,–,–
COc1ccc(-c2nc3scc(CCNS(=O)(=O)c4ccc(F)cc4F)n3n2)cc1OC,–,·,–,·,·,·
COc1ccccc1-c1nc(SCC(=O)Nc2ccc(C)c(C)c2)n[nH]1,–,·,–,·,·,·
CC(C)c1ccc(NC(=O)C(c2ccc3c(c2)OCO3)N2CCCCC2)cc1 (stereo unspecified),?,–,–,–,–,–
COc1ccc(CCNC(=O)CC2Nc3ccccc3NC2=O)cc1OC (stereo unspecified),–[2.33 µM],–,–,–,–,–
Cc1ccc(C2=NN(CC(=O)O)C(=O)CC2)cc1,44.7µM,–,–,–,–,–
Cc1nn(-c2cc(N3CCCCC3)ccc2[N+](=O)[O-])c(=O)c2ccccc12,?,–,–,–,–,–
Cc1ccc(-c2nc(N/N=C/c3cccnc3)c3ccccc3n2)cc1,–,–,–,–,–,–
CC(=O)Nc1ccc(-c2nnc3n(Cc4ccc(C)cc4)c(=O)c4ccccc4n23)cc1,–,·,–,·,·,·
CC(C)OC(=O)Nc1ccc2nc(-c3cscn3)[nH]c2c1,–[12.7 µM],·,–,·,·,–
CCOC(=O)c1ccc(NCc2ccc3c(c2)OCO3)cc1,–,–,–,–,–,56µM
CCCCCc1cc(=O)oc2c(C(CCN3CCCCC3)c3cc(OC)c(OC)c(OC)c3)c(OC)cc(OC)c12 (stereo unspecified),–,–,–,–,–,79.4µM

# High-throughput results (PubChem)
